JMJD2A Tudor inh – qHTS Assay for Inhibitors of JMJD2A-Tudor Domain; Lysine-specific demethylase 4A (Homo sapiens), O75164; Potency, µM (highest dose often 114 µM), for the others: top-dose activity change, negative = inhibition, most hits filed as inhibitors; AID 504339, 2011; 390,000 compounds, 4.4% hits; AlphaScreen JMJD2A-Tudor / H3K4me3 peptide binding; note: potency is the fitted concentration of half-maximal effect; % is set by controls: 0 for no effect and ±100 for the full control effect; nearly all actives have a fitted effect of over 50% in size
BAZ2B inh – qHTS Assay for Inhibitors of BAZ2B. AlphaScreen BAZ2B-H3K14Ac peptide displacement. Potency, µM (highest dose often 114 µM), for the others: top-dose activity change, negative = inhibition, hits mostly inhibitors. 360,000 compounds, 4.4% hits. AID 504333, 2011; note: potency is the fitted concentration of half-maximal effect; % is set by controls: 0 for no effect and ±100 for the full control effect; nearly all actives have a fitted effect of over 60% in size
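Multi-concentration screen (max 110 uM) measuring displacement of acetylated histone H3 peptide from BAZ2B by AlphaScreen, using 50 nM protein, 50 nM peptide and 10 ug/mL streptavidin donor plus Ni-chelate acceptor beads.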
G9a block – qHTS Assay for Inhibitors of Histone Lysine Methyltransferase G9a; 350,000 compounds, 8.8% hits; G9a H3K9 monomethylation, AlphaScreen, 2 h; Potency, µM (titrated, usually from 102 µM), for the others: top-dose activity, negative = inhibition, actives largely listed as inhibitors; note: potency is the fitted concentration of half-maximal effect; % is set by controls: 0 for no effect and ±100 for the full control effect; nearly all actives have a fitted effect of over 75% in size
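Methyltransferase reactions run at room temperature for 2 h (20 nM enzyme, 500 nM biotin-H3K9 peptide, 20 uM SAM) after a 15 min compound preincubation; product detected by AlphaScreen beads and anti-H3K9me1 antibody.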
Six1-Eya2 inh – qHTS Assay for Inhibitors of the Six1/Eya2 Interaction; AlphaScreen GST-Six1/His-Eya2 binding, biochemical; active compounds read low; activity change, % (test concentration not listed); 360,000 compounds, 0.56% hits; AID 651725, 2012; Homeobox protein SIX1 (Homo sapiens) + Protein phosphatase EYA2 (Homo sapiens), …; in the data active = activity change below about -65%; inconclusive = mostly about -30% to -63%; note: % is set by controls: 0 for no effect and ±100 for the full control effect
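Homogeneous AlphaScreen proximity assay pairing GST-Six1 with His-tagged Eya2 (added as 5X mix: 250 nM and 500 nM) in 50 mM Tris pH 8.0, 300 mM NaCl, 1 mM TCEP. Glutathione donor and nickel acceptor beads; 1 h, 37 °C, dark.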
HP1b chromo inh – HTS for Inhibitors of HP1-beta Chromodomain Interactions with Methylated Histone Tails | AID 540317, 2011 | AlphaScreen HP1-beta / biotin-H3K9me3 peptide binding | Potency, µM (top dose mostly 114 µM), for inactives: at the highest dose activity change, negative = inhibition, actives largely listed as inhibitors | 390,000 compounds, 0.56% hits | Chromobox protein homolog 1 (Homo sapiens), P83916; note: potency is the fitted concentration of half-maximal effect; nearly all actives have a fitted effect of over 70% in size
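HP1-beta protein (50 nM final) preincubated 30 min at room temperature with biotinylated H3(1-18)K9me3 peptide (50 nM) in PBS pH 7.4, 0.01% Tween-20, then compound added for 30 min. AlphaScreen streptavidin donor/nickel chelate acceptor beads (10 ug/mL final), 30 min dark, luminescence read.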
CtBP-E1A blk – qHTS Assay for Inhibitors of the CtBP/E1A Interaction | CtBP / adenovirus E1A interaction (AlphaScreen) | activity change, % (concentration not given with the values) | AID 651724, 2012 | 340,000 compounds, 0.49% hits | AlphaScreen GST-E1A/His-CtBP binding, 1536-well; active compounds read low; in the data active = activity change below about -65%; inconclusive = mostly about -30% to -63%; note: % is set by controls: 0 for no effect and ±100 for the full control effect
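Protein mix (5X: 125 nM each GST-E1A, His-CtBP) was incubated with pinned compound 2 h at 37 deg C in dark, in 50 mM Tris pH 8.0 buffer with 300 mM NaCl. Glutathione donor and nickel acceptor beads followed; AlphaScreen signal read after 1 h.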
* hit, by the source's call; ? = inconclusive; nt = not tested or not shown; ! = not confirmed by another sample; [ ] = remark or other dose. Most compounds without a hit are left out; they make up all but 10% or so of the library. Unless noted, calls come from the whole dose curve; as a rule, active = well fitted inhibition curve with a large enough effect; inconclusive = small, poorly fitted or top-dose-only effect; inactive = no such curve, though single readings can be large or run the other way.

SMILES	JMJD2A Tudor inh	BAZ2B inh	G9a block	Six1-Eya2 inh	HP1b chromo inh	CtBP-E1A blk
CCCCN(C)C(=O)C1CCCN(c2ncnc3onc(C)c23)C1 (centres undefined)	-5.5%	26.9%[57.1 µM]	0.7%[59 µM]	nt	68.2%	nt
Cc1ccc(CNC(=O)c2cn(C3CCCC3)c(=O)c3c2c2ccccc2n3C)o1	nt	56.2µM*	11.2µM*	nt	nt	nt
CCc1nnc(NS(=O)(=O)c2ccc(N/C=C\C(=O)c3ccc(F)cc3)cc2)s1	-15.9%	?	nt	-6.8	20.5%	nt
c1ccc(-c2nnc(N3CCN(c4ccccc4)CC3)nc2-c2ccccc2)cc1	?	?	12.6µM*	-5.3	-11.0%	1.9
CCOC(=O)CC(NC(=O)CCc1c(C)nc2c(-c3ccccc3)c(C)nn2c1C)c1ccc(C)cc1 (centres undefined)	15.8%	7.6%	14.1%[59 µM]	nt	80.7%	nt
O=c1c2ccccc2nc(-c2ccc(Cl)cc2)n1CCCCOc1ccc(F)cc1	50.5%	33.2%	36.2%[59 µM]	nt	94.1%	nt
COc1ccc(-n2c(=O)c(C)nc3cnc(Oc4ccccc4)nc32)cc1	nt	nt	7.7%[12.7 µM]	nt	nt	nt
CC(C)(C)OC(=O)Cc1nnc(-c2cc3ccccc3[nH]2)s1	-14.4%	nt	nt	nt	nt	nt
O=C(NCc1ccccc1)C1c2ccccc2OCC(=O)N1CCc1c[nH]c2ccccc12 (centres undefined)	nt	nt	nt	-7.4	nt	-3.0
NCCC1CCCC(CCN)N1 (centres undefined)	-7.2%	2.7%	8.91µM*!	-1.4	23.5%	5.7
Cc1cccc(NC(=S)NC(NC(=O)c2ccco2)C(Cl)(Cl)Cl)c1 (centres undefined)	-2.8%	-28.0%	14.1µM*	-11.9	30.3%	-14.0
CCCOc1ccc(C(=O)Nc2cc3c(cc2N2CCCCC2)n(C)c(=O)n3C)cc1	-26.7%	-30.6%	-34.4%[59 µM]	nt	-5.5%	nt
COc1cc(C2C(=O)N(C3CCCCC3)CC(=O)N2CCc2ccccc2)ccc1OC(C)C (centres undefined)	-5.8%	2.7%	1.3%[59 µM]	nt	29.4%	nt
Cc1ccc(S(=O)(=O)c2cn(CC(=O)Nc3ccc4c(c3)OCO4)c3ccccc3c2=O)cc1C	-14.9%	-15.7%	?	nt	-5.6%	nt
CC(Sc1nnc(N)s1)C(=O)Nc1ccc2c(c1)OCO2 (centres undefined)	-26.9%	11.8%	44.7µM*	-10.1	34.1%	-15.1
CC(=O)c1cccc(NC(=O)CSC(=O)c2ccccc2)c1	5.2%	5.0%	20µM*	-2.4	46.6%	-5.3
Cc1ccc(-c2csc(N=C(N)N)n2)cc1	-31.4%	?	?	-8.5	3.4%	-23.4
CCCS(=O)(=O)c1c(S(=O)(=O)CCC)c2c(N)cccn2c1C(=O)c1ccc(Br)cc1	?	-38.8%	11.2µM*	-19.2	-6.0%	-21.5
CCOc1ccc(NC(=O)Cn2c(=O)n(-c3cccc(OC)c3)c(=O)c3c4c(sc32)CCCC4)cc1	-6.8%	-1.4%	8.6%[59 µM]	nt	21.9%	nt
O=C(CSC1=N/C(=C/c2ccco2)C(=O)N1c1ccc(OC(F)F)cc1)NC1CCS(=O)(=O)C1 (centres undefined)	?	50.1µM*	44.7µM*	2.5	-13.4%	0.0
O=C(CCC(=O)c1cccs1)OCc1nnc(-c2ccccc2)o1	50.1µM*	4.4%	13.6%[12.7 µM]	0.3	?	4.2
Cc1nnc(SCC2=C(C(=O)O)N3C(=O)C(NC(=O)Cn4ncc(Cl)c4C)C3SC2)s1 (centres undefined)	?	?	28.2µM*	-14.0	13.7%	6.8
CC(=O)N1N=C(c2ccccc2)CC1c1ccccc1[N+](=O)[O-] (centres undefined)	-22.6%	-2.3%	16.5%	8.6	4.7%	-0.4
O=C(NCC1CCCO1)C(=O)N/N=C/c1ccc(O)c(Cl)c1 (centres undefined)	-5.9%	2.9%	21.1%	3.1	1.6%	1.3
Cc1cccc(C)c1NC(=O)CN(Cc1ccc(Br)cc1)S(=O)(=O)c1ccccc1	-5.2%	2.6%	-22.8%[59 µM]	nt	34.5%	nt
SMILES	JMJD2A Tudor inh	BAZ2B inh	G9a block	Six1-Eya2 inh	HP1b chromo inh	CtBP-E1A blk
Cc1cc(=O)[nH]c(N/N=C/c2c(C)nn(-c3ccccc3)c2C)n1	-11.0%	-23.2%	25.1µM*	?	16.1%	?
Cc1ccc(NC(=O)C2CCCN(S(=O)(=O)c3cnc[nH]3)C2)cc1C (centres undefined)	-31.7%	8.1%	-7.9%[59 µM]	10.9	22.3%	0.0
CC(=O)N(/C=C1\SC(=S)N(c2ccccc2)C1=O)c1ccccc1	?	?	?	-7.1	-3.5%	nt
CCOc1ccccc1NC(=O)Cn1c(=O)n(Cc2ccccc2)c(=O)c2c(C)c(C)sc21	-4.1%	-0.5%	-2.1%[59 µM]	nt	5.9%	nt
COC(=O)CC1=NN(c2ccc(OC)cc2)C(=O)/C1=C\c1ccc(Cl)cc1	?	50.1µM*	20µM*	-4.8	?	1.8
Cc1cn(-c2cc(NC(=O)c3ccc(C)c(NC(=O)c4cccc(-c5cn[nH]c(=O)c5)c4)c3)cc(C(F)(F)F)c2)cn1	?	-37.7%	14.1µM*	-4.6	21.3%	-12.5
c1ccc(CCC2Cc3ccccc3N2)cc1 (centres undefined)	56.2µM*	?	-0.6%[0.501 µM]	-11.9	-9.8%	-5.7
COc1ccc(C2=NN(C(=O)CCC(=O)O)C(c3ccc([N+](=O)[O-])cc3)C2)cc1 (centres undefined)	-11.9%	-1.7%	39.8µM*	6.7	13.5%	1.8
C(=C\c1ccco1)/C=N/n1cnnc1	-12.9%	-4.4%	39.8µM*	-2.8	30.1%	-4.9
CCN(c1ccccc1)c1nnc(NC(=O)Nc2ccccc2F)s1	-8.9%	-6.5%	-27.0%[59 µM]	nt	23.1%	nt
Cc1noc(C)c1-c1cncnc1Nc1ccccc1	nt	nt	-0.8%[0.501 µM]	nt	nt	nt
C#CCOCCOCCOCCNc1nc(N2CCN(C(=O)CCCCCCCCCCNC(=O)Cn3cc(C[C@@H](C)O)nn3)CC2)nc(N2CCN(C(=O)CCCCCCCCCCNC(=O)[C@@H]([C@H](C)CC)n3cc(CCCCCN)nn3)CC2)n1	56.2µM*	?	-3.0%[2.33 µM]	-6.1	?	-6.5
O=C(NCCCn1ccnc1)c1cccc(S(=O)(=O)Nc2ccc(F)cc2)c1	-28.1%	-0.7%	-4.8%	-8.1	20.2%	6.8
COc1ccc2nc(NC(=O)Nc3cccc4ccccc34)sc2c1	-25.2%	-12.7%	-8.0%	-10.3	74.7%	nt
COc1ccc(-n2c(SCC(=O)Nc3ccc4c(c3)OCO4)nc3c([nH]c4ccccc43)c2=O)cc1	-11.9%	-0.3%	4.8%[59 µM]	nt	10.2%[57 µM]	nt
COc1ccc(C)cc1NC(=O)C1CCN(S(=O)(=O)c2ccc3[nH]c4c(c3c2)CCCCC4)CC1	-14.6%	-14.6%	-30.5%[59 µM]	nt	14.1%	nt
Cc1cccc(NC(=O)c2ccc(N3CCOCC3)c([N+](=O)[O-])c2)n1	?	?	20.1%[59 µM]	-4.0	-17.5%	-1.2
